High-throughput results (PubChem)
Methyltransferases = Primary Screen for Target Class Profiling of Small Molecule Inhibitors of Methyltransferases; purified enzyme, MTase-Glo SAH luminescence; stronger effect = lower value; calls only at 40 µM; 25,000 tested, 3.9% active; call rule not given here
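Each enzyme was reacted with SAM and its substrate, with compounds tested once at 40 uM; SAH formed was read by MTase-Glo luminescence.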
* marks the source's active call; other numbers are inactive results; i = inactive; + = active, no number; ! = a repeat was not active. Many of the other results were omitted from the sample, so hits are more common in it than they were. % is scaled to controls: 0 for no effect and ±100 for the full control effect.

SMILES	Methyltransferases
CC[N+]1(C/C2=C/CCCCCC2)CCC(NC(=O)C2c3cc(Cl)ccc3Oc3ccc(Cl)cc32)CC1 (stereo unspecified)	+
COc1cc(C2OCC3(O)C(c4ccc(O[C@@H]5O[C@H](CO)[C@@H](O)[C@H](O)[C@H]5O)c(OC)c4)OCC23O)ccc1O (stereo partly specified)	i
CCC(C)NC(=O)c1ccc2c(=O)n(CCC(C)C)c3nn(Cc4ccc(F)cc4)c(=O)n3c2c1 (stereo unspecified)	i
COc1ccccc1CNS(=O)(=O)c1cc2c(cc1Cl)n(C)c(=O)n2C	i
COc1cccc([C@@H]2CN(C(=O)c3cc(C)oc3C)C[C@H]2C(=O)O)c1OC	i
Cc1c(C(=O)N(C)Cc2cc(-c3cccnc3)no2)oc2c(F)cccc12	i
O=C(CCn1ccc2cc(S(=O)(=O)N3CCCCC3)ccc21)N1CCCCC1	i
COC(=O)CC1OC(C)C2=C(O)c3c(O)cccc3C(=O)C23OC13 (stereo unspecified)	+
c1cc(OCCN2CCCCC2)cc(-c2n[nH]c3ccc(-c4ncn[nH]4)cc23)c1	+
CC1(C(=O)NC2CCCCC2)Cn2c(cc3sccc32)C(=O)N1Cc1cccc(F)c1 (stereo unspecified)	i
CN(C)CCCc1cc(C(=O)Nc2ccc(-c3ccncc3)cc2)ccc1O	+
Oc1cc(O)cc(/C=C/c2ccc(O)c(O)c2)c1	+
CCN(CC)CCNC(=O)c1cc(Cl)c(N)cc1OC	i
CC1(C)CC[C@]2(C(=O)O)CC[C@]3(C)C(=CCC4[C@@]5(C)C(=O)C[C@H](O)[C@@](C)(CO)C5CC[C@]43C)[C@@H]2C1 (stereo partly specified)	i
CC(=O)O[C@H]1[C@H](OC(=O)C(C)C)[C@]2(C)OC3(CC[C@]2(C)[C@H]2CCC[C@]4(CO4)[C@]12C)COC(=O)C3 (stereo partly specified)	i
COc1ccc(CNC(=O)c2cc3n(n2)CC(C)(C(=O)NCc2ccc(C)cc2)N(C)C3=O)cc1 (stereo unspecified)	i
NC(Cc1c[nH]c2ccccc12)C(=O)O (stereo unspecified)	i
COCc1c(O)c(C(=O)O)c(C)c2c1OC(=O)c1c(C)cc(O)c(CO)c1O2	+
O=C(NCc1cccc(C(F)(F)F)c1)c1nc2sccn2c1-c1ccccc1	i
O=C1Nc2ccc(Cl)cc2[C@@](C#CC2CC2)(C(F)(F)F)O1	+!
CSCC(=O)N1C[C@@H](NC(=O)NC(C)C)C[C@H]1C(=O)N[C@H](Cc1c[nH]c2ccccc12)C(N)=O	i
NC[C@H](O)c1ccc(O)c(O)c1	+
COc1ccc2cc3n(c2c1)CC(C)(C(=O)NCC1CCCO1)N(Cc1ccc2c(c1)OCO2)C3=O (stereo unspecified)	i
CCn1c(=O)c2c(cc(C)n2C)n(CC(=O)Nc2ccccc2C)c1=O	i
Cc1nc(C)c(C(=O)N2CCCCCCNC(=O)CC2)s1	i
SMILES	Methyltransferases
NC(=O)C1CCN(C(=O)CCc2nnc3n(Cc4ccc(F)cc4)c(=O)c4ccccc4n23)CC1	i
COc1cccc(CNC(=O)N2CCn3cccc3C2Cc2ccccc2)c1 (stereo unspecified)	i
CN1C(=O)c2cc(C(=O)N3CCOCC3)nn2CC1(C)C(=O)NC1CCCCCC1 (stereo unspecified)	i
COc1ccccc1Oc1ncccc1CNCc1c(F)cccc1Cl	i
CC(=O)Nc1ccc(C(=O)NCc2nn(Cc3ccccc3)c3ccccc23)cc1	i
Cc1ccc(CNC(=O)CSc2nnc3n(Cc4ccccc4)c(=O)c4ccccc4n23)cc1	i
CCC(C)NC(=O)c1ccc2c(=O)n(C)c3nn(CC(=O)Nc4cccc(F)c4)c(=O)n3c2c1 (stereo unspecified)	i
C=C1C(=O)O[C@H]2C1CCC(C)=C1C(=O)C=C(C)[C@@]12O (stereo partly specified)	i
C=C(C(=O)O)C1CC2=C(C)CCCC2(C)C[C@@H]1O (stereo partly specified)	i
CCOc1cc2ncc(C#N)c(Nc3ccc(F)c(Cl)c3)c2cc1NC(=O)/C=C/CN(C)C	+
COc1cccc(CCC(=O)N2CCC(OCC3CC3)C2)c1 (stereo unspecified)	i
CC1(C(=O)NCc2ccc(F)cc2)Cn2c(nc3ccccc32)C(=O)N1Cc1ccc(Cl)cc1 (stereo unspecified)	i
CC(=O)N1CCC(C2CCN(C(C)=O)C2)CC1 (stereo unspecified)	i
COc1ccc(CCNC(=O)CC(c2cccc(F)c2)c2cn(C)c3ccccc23)cc1OC (stereo unspecified)	i
O=C(Cn1nc2c(cc1=O)CCCCC2)Nc1nnc(C2CCCO2)s1 (stereo unspecified)	i
CC(C)(O)CCc1cccc(C(=O)NCCCc2ccccn2)c1	i
CC1(C(=O)NC2CCCC2)Cn2c(ccc2-c2ccco2)C(=O)N1c1ccc2c(c1)OCO2 (stereo unspecified)	i
C[C@H](/C=C/[C@@]1(O)[C@H](C)CC(=O)CC1(C)C)O[C@@H]1O[C@H](CO[C@@H]2OC[C@@H](O)[C@H](O)[C@H]2O)[C@@H](O)[C@H](O)[C@H]1O	i
Cc1nc(CCNC(=O)c2cnc(-c3cccnc3)nc2)cc(=O)[nH]1	i
CCc1cccc(N2C(=O)Cn3cccc3C2C(=O)NC2CCC(C)CC2)c1 (stereo unspecified)	i
O=C(O)c1ccccc1Nc1cccc(OCc2ccc3ccccc3n2)c1	i
CCOc1ccccc1-c1noc(-c2nc(C)no2)n1	i
COc1ccccc1Nc1ncc2c(n1)CN(C(=O)c1ccnn1C)CCN2	i
COc1cccc(-c2ccc(NC(=O)C3=C(C(=O)O)CCC3)c(F)c2)c1	i
C=C1C(=O)O[C@@H]2/C=C(\CO)CC/C=C(\CO)[C@H](OC(C)=O)C(OC(=O)C(C)CC)C12 (stereo partly specified)	i
SMILES	Methyltransferases
CCc1cc2c(cc3n2CC(C)(C(=O)NC2CCCCCC2)N(CCCOC(C)C)C3=O)s1 (stereo unspecified)	i
CCn1c2ccccc2c2cc(Nc3ccnc(NCCCN4CCOCC4)n3)ccc21	+
C[C@@H]1CN(C[C@@H]2CN(C(=O)c3ccc(Cl)o3)C[C@@H]2CO)C[C@H](C)O1	i
COCCCN1CC2(CCC1=O)CCN(C(=O)Nc1ccccc1F)CC2	i
O=C(Cc1ccsc1)N1CCC(n2cc(-c3nc(-c4ccccc4)no3)nn2)C1 (stereo unspecified)	i
COC(C(=O)Nc1ccnn1C1CCN(C(=O)CO)CC1)c1ccccc1 (stereo unspecified)	i
CN(C)[C@@H]1CCc2[nH]c3ccc(NC(=O)c4ccc(F)cc4)cc3c2C1	+
COc1ccc(CNC(=O)C(C)n2ccc3cc(S(=O)(=O)N4CCCC4)ccc32)cc1 (stereo unspecified)	i
Cc1cccc(CNC(=O)c2cc3n(n2)CC(C)(C(=O)NC2CCCCC2)N(C)C3=O)c1 (stereo unspecified)	i
CC1=CC(=O)C2C(C)(C)CCCC2(C)C12CCC1(COC(=O)C1)O2 (stereo unspecified)	+
O=C(NCc1ccccc1Cn1cccn1)c1ccc2cccc(F)c2n1	i
